These results are taken from PubChem BioAssay (NCI).

Test [1] is described as follows: NCI Yeast Anticancer Drug Screen. Data for the rad50 strain (AID 155).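 Further: 0% = growth of vehicle-only cultures of the same strain.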 As to conditions: S. cerevisiae rad50 strain growth inhibition, hits give high values. The essentials:
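Yeast carrying a defined DNA repair defect were exposed to test compounds, and growth was compared with vehicle-treated controls to give percent inhibition.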

Test [2] can be described thus: NCI Yeast Anticancer Drug Screen. Data for the mec2-1 strain (AID 157). As to conditions: S. cerevisiae mec2-1 strain, hits give high values. The essentials: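 Compounds were applied to mec2-1 yeast cells. Their growth was then compared with that of vehicle-treated cultures to give growth inhibition.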
A short description of test [3]: NCI Yeast Anticancer Drug Screen. Data for the sgs1 mgt1 strain (AID 161).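 Further: 0% = growth of cultures given vehicle only.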 Particulars: S. cerevisiae sgs1 mgt1 strain, hits give high values. The essentials: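 Percent growth inhibition was derived by comparing compound-exposed mutant yeast with vehicle-exposed cultures. The strain carries alterations in DNA damage repair.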
A short description of test [4]: NCI Yeast Anticancer Drug Screen. Data for the cln2 rad14 strain (AID 165).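 Further: 0% = growth equal to vehicle treated cultures.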 As to conditions: S. cerevisiae cln2 rad14 strain, hits give high values. The essentials:
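Strain: cln2 rad14 yeast, altered in cell cycle control and DNA damage repair. Read-out: growth inhibition vs vehicle.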

Test [5] is described as follows: NCI Yeast Anticancer Drug Screen. Data for the bub3 strain (AID 167). As to conditions: S. cerevisiae bub3 mutant strain, hits give high values. The essentials:
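Compounds were applied to a genetically altered yeast strain carrying a cell-cycle control defect. Growth inhibition was scored against vehicle-treated controls.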

Test [6] is described as follows: NCI Yeast Anticancer Drug Screen. Data for the mlh1 rad18 strain (AID 175). As to conditions: S. cerevisiae mlh1 rad18 strain growth inhibition, hits give high values. The essentials: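 A repair-deficient yeast strain is exposed to test compound, and growth is scored relative to vehicle-treated controls.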
Setting [7] is: at 5.0 µM (retest, dose inferred, filed as 0.5).
Where [8] appears, read: at 50.0 µM (retest, dose inferred, filed as 5.0).

About 79,000 compounds went through this panel and 15% of them were active in at least one assay; those are over-represented in the sample as a whole. A number with no mark means an inactive call. Activity calls are given as the source filed them. No stated cut-off is given here; in the data, active means growth inhibition above about 70%; inactive means the rest.

With `COc1ccccc1/C=C/[N+](=O)[O-]`, the growth inhibition was 90% (active) in test [1] (setting [7]); 98% (active) in test [1] (setting [8]); 99.6% (active) in test [1] (at 50.0 µM); 65% in test [2] (setting [7]); 99% (active) in test [2] (setting [8]); 99.7% (active) in test [2] (at 50.0 µM). Also, the growth inhibition in test [3] (setting [7]) is 87% (active); in test [3] (setting [8]) it was 99% (active); in test [3] (at 50.0 µM) it was 99.2% (active); in test [4] (setting [7]), 62%; in test [4] (setting [8]), 99% (active); in test [4] (at 50.0 µM) it was 99.3% (active). The growth inhibition was 74% (active) in test [5] (setting [7]); 98% (active) in test [5] (setting [8]); 99.2% (active) in test [5] (at 50.0 µM); 96% (active) in test [6] (setting [7]); 99% (active) in test [6] (setting [8]); 99% (active) in test [6] (at 50.0 µM).

For the molecule `CC(=O)C(CN1CCOCC1)C(c1ccccc1)c1c(O)c2ccccc2oc1=O` (configuration not stated), the growth inhibition in test [1] (setting [7]) was 7%; in test [1] (setting [8]), 73% (active); in test [1] (at 50.0 µM), -1.6%; in test [2] (setting [7]), 5%; in test [2] (setting [8]) it was 75% (active); in test [2] (at 50.0 µM), -12.3%. Besides, the growth inhibition in test [3] (setting [7]) is 3%; in test [3] (setting [8]) it was 80% (active); in test [3] (at 50.0 µM), 9.4%; in test [4] (setting [7]) it was 5%; in test [4] (setting [8]), 79% (active); in test [4] (at 50.0 µM), 0.25%. The growth inhibition in test [5] (setting [7]) was 22%; in test [5] (setting [8]), 83% (active); in test [5] (at 50.0 µM) it was 21.9%; in test [6] (setting [7]), 6%; in test [6] (setting [8]) it was 81% (active); in test [6] (at 50.0 µM), -13.5%.

As to `O=C(N/N=C/c1cc(Br)cc(Br)c1[O-])c1ccccc1O.O=C(N/N=C/c1cc(Br)cc(Br)c1[O-])c1ccccc1O.[Co+2]`, the growth inhibition in test [1] (setting [7]) was 93% (active); in test [1] (setting [8]), 97% (active); in test [1] (at 50.0 µM) it was 94.6% (active); in test [2] (setting [7]), 95% (active); in test [2] (setting [8]) it was 96% (active); in test [2] (at 50.0 µM), 95.7% (active). Further, the growth inhibition in test [3] (setting [7]) is 91% (active); in test [3] (setting [8]), 98% (active); in test [3] (at 50.0 µM), 94.8% (active); in test [4] (setting [7]), 82% (active); in test [4] (setting [8]) it was 97% (active); in test [4] (at 50.0 µM), 92.5% (active). Moreover, the growth inhibition was 90% (active) in test [5] (setting [7]); 97% (active) in test [5] (setting [8]); 95.5% (active) in test [5] (at 50.0 µM); 95% (active) in test [6] (setting [7]); 96% (active) in test [6] (setting [8]); 96% (active) in test [6] (at 50.0 µM).

As to `CCOC(=O)C(c1ccsc1)P(=O)(OCC)OCC` (configuration not stated), the growth inhibition was 11% in test [1] (setting [7]); 60% in test [1] (setting [8]); 69.2% in test [1] (at 50.0 µM); -21% in test [2] (setting [7]); 74% (active) in test [2] (setting [8]); 66.7% in test [2] (at 50.0 µM). Besides, the growth inhibition in test [3] (setting [7]) is 12%; in test [3] (setting [8]) it was 53%; in test [3] (at 50.0 µM), 60.6%; in test [4] (setting [7]), 19%; in test [4] (setting [8]), 68%; in test [4] (at 50.0 µM), 57%. Also, the growth inhibition was 8% in test [5] (setting [7]); 87% (active) in test [5] (setting [8]); 67.3% in test [5] (at 50.0 µM); 4% in test [6] (setting [7]); 84% (active) in test [6] (setting [8]); 60.9% in test [6] (at 50.0 µM).

In the case of `Nc1cccc([As]=S)c1` (configuration not stated), the growth inhibition was 7% in test [1] (setting [7]); 99% (active) in test [1] (setting [8]); 98.5% (active) in test [1] (at 50.0 µM); 11% in test [2] (setting [7]); 99% (active) in test [2] (setting [8]); 98.9% (active) in test [2] (at 50.0 µM). The growth inhibition in test [3] (setting [7]) was -9%; in test [3] (setting [8]), 100% (active); in test [3] (at 50.0 µM), 91.5% (active); in test [4] (setting [7]), 13%; in test [4] (setting [8]), 98% (active); in test [4] (at 50.0 µM), 96.9% (active). For the same molecule, the growth inhibition is -4% in test [5] (setting [7]); 99% (active) in test [5] (setting [8]); 98.8% (active) in test [5] (at 50.0 µM); 15% in test [6] (setting [7]); 99% (active) in test [6] (setting [8]); 98.8% (active) in test [6] (at 50.0 µM).

As to `Cc1sc(Cc2ccccc2)nc1-c1ccc(N=Cc2ccc(N(CCCl)CCCl)cc2)cc1`, the growth inhibition is 20% in test [1] (setting [7]); 95% (active) in test [1] (setting [8]); 96.2% (active) in test [1] (at 50.0 µM); 2% in test [2] (setting [7]); 98% (active) in test [2] (setting [8]); 93.8% (active) in test [2] (at 50.0 µM). The growth inhibition in test [3] (setting [7]) is -108%; in test [3] (setting [8]) it was 98% (active); in test [3] (at 50.0 µM), 96% (active); in test [4] (setting [7]), -1%; in test [4] (setting [8]), 90% (active); in test [4] (at 50.0 µM), 93.6% (active). Further, the growth inhibition in test [5] (setting [7]) was 2%; in test [5] (setting [8]), 96% (active); in test [5] (at 50.0 µM), 89% (active); in test [6] (setting [7]), 58%; in test [6] (setting [8]), 97% (active); in test [6] (at 50.0 µM), 96.2% (active).

Consider `O=C([O-])C(F)(F)C(F)(F)F.[C-]#[O+].[C-]#[O+].[C-]#[O+].[C-]#[O+].[C-]#[O+].[Re]`, for which the growth inhibition is 15% in test [1] (setting [7]); 15% in test [1] (setting [8]); 83.7% (active) in test [1] (at 50.0 µM); 13% in test [2] (setting [7]); 13% in test [2] (setting [8]); 92% (active) in test [2] (at 50.0 µM). Also, the growth inhibition was 12% in test [3] (setting [7]); 12% in test [3] (setting [8]); 90.7% (active) in test [3] (at 50.0 µM); 12% in test [4] (setting [7]); 12% in test [4] (setting [8]); 68.5% in test [4] (at 50.0 µM). Also, the growth inhibition in test [5] (setting [7]) was -4%; in test [5] (setting [8]), -4%; in test [5] (at 50.0 µM), 91.5% (active); in test [6] (setting [7]), 10%; in test [6] (setting [8]), 10%; in test [6] (at 50.0 µM), 44%.

Consider `C[C@H]1CC[C@@]2(NC1)O[C@H]1C[C@H]3[C@@H]4CC[C@H]5C[C@@H](O)CC[C@]5(C)[C@H]4CC[C@]3(C)[C@H]1[C@@H]2C`, for which the growth inhibition was 42% in test [1] (setting [7]); 96% (active) in test [1] (setting [8]); 92.2% (active) in test [1] (at 50.0 µM); 27% in test [2] (setting [7]); 98% (active) in test [2] (setting [8]); 93.8% (active) in test [2] (at 50.0 µM). For the same molecule, the growth inhibition was 66% in test [3] (setting [7]); 99% (active) in test [3] (setting [8]); 93.5% (active) in test [3] (at 50.0 µM); 54% in test [4] (setting [7]); 98% (active) in test [4] (setting [8]); 91.5% (active) in test [4] (at 50.0 µM). The growth inhibition in test [5] (setting [7]) was 64%; in test [5] (setting [8]), 99% (active); in test [5] (at 50.0 µM), 92.5% (active); in test [6] (setting [7]), 33%; in test [6] (setting [8]), 98% (active); in test [6] (at 50.0 µM) it was 86.8% (active).

On to `C#CCN1C(=O)N(CC#C)C(=O)C(CC#C)(C(CC=C)c2ccccc2)C1=O` (configuration not stated), for which the growth inhibition was 1% in test [1] (setting [7]); 96% (active) in test [1] (setting [8]); 57.3% in test [1] (at 50.0 µM); 2% in test [2] (setting [7]); 97% (active) in test [2] (setting [8]); 26.6% in test [2] (at 50.0 µM). Besides, the growth inhibition in test [3] (setting [7]) was -1%; in test [3] (setting [8]) it was 97% (active); in test [3] (at 50.0 µM) it was 66.5%; in test [4] (setting [7]), 16%; in test [4] (setting [8]), 95% (active); in test [4] (at 50.0 µM), 58.5%. Also, the growth inhibition in test [5] (setting [7]) was 9%; in test [5] (setting [8]), 98% (active); in test [5] (at 50.0 µM), 59%; in test [6] (setting [7]) it was -23%; in test [6] (setting [8]), 97% (active); in test [6] (at 50.0 µM), 53.4%.
